This passage reports growth results from PubChem BioAssay (NCI).

Holding throughout (experiment): NCI-60 one-dose screen, 48 h (100 = growth as untreated, 0 = no growth, -100 = all killed)
One assay relates to NCI-H226 lung. The settings on record: 10 µM unless noted.
The next assay relates to NCI-H322M lung. The settings on record: 10 µM unless noted.
The test system of another assay is HOP-62 NSCLC. Conditions: 10 µM unless noted.
The subject of a further assay is HOP-92 NSCLC. Conditions: 10 µM.
In another assay the test system is NCI-H522 lung. The settings on record: 10 µM.
A further assay concerns A549/ATCC NSCLC. Conditions: 10 µM unless noted.
The subject of the next assay is 786-0 renal. Conditions: 10 µM unless noted.
A further assay relates to COLO 205 colon. The settings on record: 10 µM unless noted.
Another assay deals with NCI-H460 lung. Conditions: 10 µM unless noted.

Each structure is given as a SMILES string. The panel holds about 83,000 compounds, 20% with a hit somewhere; the sample as a whole holds those more often.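 48-hour exposure, single concentration, 96-well plates; percent growth endpoint where 0 means no net growth. Active: below 10.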 A number with no mark means an inactive call. The source made the active and inactive calls.

For `Cc1ccc(CC(=O)O)c(C)c1`, the growth is 99.8% in the assay on NCI-H226 lung; 108% with NCI-H322M lung; 99.6% in the assay on HOP-62 NSCLC; 98.5% with HOP-92 NSCLC; 85% in the assay on NCI-H522 lung; 94.5% in the assay with A549/ATCC NSCLC. Moreover, the growth in the assay with 786-0 renal is 105%; with COLO 205 colon it was 113%.
In the case of `CC[C@H](Nc1ncnc2nc[nH]c12)c1nc2cccc(NCc3ccc(C(=O)NO)nc3)c2c(=O)n1-c1ccccc1`, the growth with NCI-H226 lung is 66.7%; in the assay on NCI-H322M lung, 77.7%; in the assay with NCI-H460 lung, 24.6%; with HOP-92 NSCLC it was 23.2%; in the assay with NCI-H522 lung, 22.9%; with A549/ATCC NSCLC it was 68.2%. In the assay on 786-0 renal, the growth was 59.1%.
As for `CCOC(=O)C1=C(C(F)(F)F)NC(=S)NC1CN1C(=O)c2ccccc2C1=O` (stereo unspecified), the growth was 116% in the assay with NCI-H226 lung; 103% in the assay with NCI-H322M lung; 106% with NCI-H460 lung; 82.3% with HOP-92 NSCLC; 111% in the assay on NCI-H522 lung; 118% with A549/ATCC NSCLC. For the same molecule, the growth is 99.7% in the assay on 786-0 renal and 119% in the assay with COLO 205 colon.
As to `CC(=O)OCC(=O)[C@@]1(O)[C@H](C)C[C@H]2[C@@H]3C=C(C)C4=Cc5c(cnn5-c5ccc(F)cc5)C[C@]4(C)[C@H]3[C@@H](O)C[C@@]21C`, the growth in the assay with NCI-H226 lung is 59.9%; with NCI-H322M lung, 49.9%; with HOP-62 NSCLC, -11.8% (active); in the assay with HOP-92 NSCLC it was 24.4%; in the assay with NCI-H522 lung, -23.7% (active); in the assay on A549/ATCC NSCLC, 16.7%. The growth with 786-0 renal was -26.5% (active); in the assay on COLO 205 colon, -39.2% (active).
Regarding `N#Cc1ccc(NC2c3ccccc3CC2O)cc1` (stereo unspecified), the growth in the assay with NCI-H226 lung was 102%; in the assay on NCI-H322M lung, 114%; in the assay with HOP-62 NSCLC it was 105%; in the assay with HOP-92 NSCLC, 85%; with NCI-H522 lung it was 104%; in the assay on A549/ATCC NSCLC, 106%. Besides, the growth in the assay on 786-0 renal and in the assay on COLO 205 colon was 108% in each case.
For `Nc1ccc(N=Nc2ccccc2)c2cc(S(=O)(=O)O)ccc12`, the growth in the assay with NCI-H226 lung is 103%; in the assay with NCI-H322M lung, 104%; with HOP-62 NSCLC, 92.4%; in the assay on HOP-92 NSCLC, 94.5%; with NCI-H522 lung, 88.5%; in the assay on A549/ATCC NSCLC, 99.3%. Moreover, the growth with 786-0 renal was 104%; in the assay on COLO 205 colon, 116%.
Regarding `COc1ccc(-c2nc(SCC(C)C)nc(Nc3ccc([N+](=O)[O-])cc3)c2C#N)cc1`, the growth is 85.3% in the assay on NCI-H226 lung; 86.8% with NCI-H322M lung; 57% in the assay on NCI-H460 lung; 93.3% in the assay on HOP-92 NSCLC; 92% in the assay on NCI-H522 lung; 61.5% with A549/ATCC NSCLC. In addition, the growth with 786-0 renal is 94.7%.
`FC(F)(F)c1cccc(-c2[nH]ncc2-c2nnnn2-c2ccccc2)c1`: the growth in the assay on NCI-H226 lung is 76.2%; with NCI-H322M lung it was 57.7%; with NCI-H460 lung, 21.8%; in the assay with HOP-92 NSCLC it was 34.2%; with NCI-H522 lung, 23%; in the assay on A549/ATCC NSCLC, 41.8%. For the same molecule, the growth with 786-0 renal is 58.2%; in the assay with COLO 205 colon, 36%.
As for `C[C@]12CC[C@H]3[C@@H](CC[C@H]4C[C@@H](O)CC[C@@]43C)[C@@H]1CC(=O)C2`, the growth with NCI-H226 lung was 100%; with NCI-H322M lung, 106%; in the assay on HOP-62 NSCLC, 96.8%; with NCI-H460 lung, 103%; with A549/ATCC NSCLC it was 100%; in the assay on 786-0 renal, 107%. For the same molecule, the growth in the assay with COLO 205 colon is 101%.
Consider `CCCCCCCCCCCCCCCCCCOP(=O)(O)O`, for which the growth in the assay with NCI-H226 lung was 98.8%; in the assay on NCI-H322M lung, 103%; in the assay with HOP-62 NSCLC, 100%; in the assay on NCI-H460 lung, 101%; with A549/ATCC NSCLC, 105%; in the assay on 786-0 renal, 116%. Moreover, the growth in the assay with COLO 205 colon is 111%.
